The whole screen tested about 320,000 compounds, of which about 2,100 (0.66%) were called active. Inconclusive results (about 53%) are left out. This is one part of a sample in which actives are shown more often than they occur. The call rests on the fitted dose curve; in most records, active means well fitted inhibition curve with a large enough effect in the signal ratio, with a control signal flat (not every such curve was filed as active); inconclusive means small, poorly fitted or top-dose-only effect, or effect the other way, or a change in a side signal; inactive means flat fitted curve, though single readings scatter; the % refers to the signal ratio.
Potency means the concentration at half of the fitted maximal effect.

A short description of the assay: qHTS Assay for Lipid Storage Modulators in Drosophila S3 Cells.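 On cell number change: cells counted by Cell Tracker Red CMTPX staining in the red channel.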 On lipid storage change, negative = inhibition: on the % scale 0 is the no-effect control and ±100 the full control effect. To be noted: BODIPY lipid droplet fluorescence, 18-24 h, cells fed with added oleic acid; cell number change: measured here: cell count max response; series mostly up to 46.1 µM; lipid storage change, negative = inhibition: at the top concentration. In a few lines:
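Laser-scanning cytometry quantifies lipid droplet accumulation (500–530 nm total intensity; droplet/cell object ratio) in oleic acid-fed (400 uM added) Drosophila S3 cells treated with a concentration series. 20 uM Triacsin C defined 100% inhibition.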
A general note: qHTS replaces the single test concentration by a dilution series.
On to `CCOC(=O)c1c(-c2ccc(F)cc2)csc1NC(=O)C1CCCO1` (stereo not given), for which the “lipid storage change, negative = inhibition” value was -6.46% (inactive) and the cell number change was 2.19%.
Consider `CCn1cc([N+](=O)[O-])c(C(=O)Nc2nc(-c3ccc(C)cc3)c(C)s2)n1`, for which the Potency was 4.61 µM (active) and the cell number change is 18.4%.
As to `COc1ccccc1N1CCN(C(=O)/C=C/c2cccc([N+](=O)[O-])c2)CC1`, the “lipid storage change, negative = inhibition” value is -0.92% (inactive) and the cell number change was 9.07%.
On to `COc1ccccc1C(=O)NCCC(=O)NCC1COc2ccccc2O1` (stereo not given), for which the Potency was 20.6 µM (active) and the cell number change was -11.7%.
For the molecule `COc1ccc2nc(/C=N/NC(=O)[C@H](CCSC)NC(=O)OC(C)(C)C)ccc2c1`, the “lipid storage change, negative = inhibition” value is 0.135% (inactive) and the cell number change is 13.4%.
`COc1cccc(-c2cc(C(=O)Nc3cccnc3)c3ccccc3n2)c1`: the Potency is 8.2 µM (active).
Regarding `O=C(CCN1CCCCC1)Nc1ccccc1`, the “lipid storage change, negative = inhibition” value was -20.5% (inactive) and the cell number change worked out at -23.3%.
As to `CN(C)C(CNC(=S)Nc1cccc(Cl)c1)c1cccnc1` (stereo not given), the “lipid storage change, negative = inhibition” value is -1.12% (inactive) and the cell number change was -7.59%.
For `CCN1CCN(CC(O)COCCOc2ccc(Br)cc2)CC1` (stereo not given), the “lipid storage change, negative = inhibition” value is -7.14% (inactive) and the cell number change was determined as 4.7%.
Consider `COc1ccc(N2CCN(C(=O)c3ccc4ccccc4n3)CC2)cc1`, for which the “lipid storage change, negative = inhibition” value is 9.19% (inactive) and the cell number change turned out to be -2.64%.
Take `Cn1ccs/c1=N\S(=O)(=O)c1ccc(Br)cc1`: the result was inactive.
With `CCCNc1ccc(S(=O)(=O)N(CC)CC)cn1`, the “lipid storage change, negative = inhibition” value was -12.3% (inactive) and the cell number change was 5.83%.
With `Cc1cccc(NC(=O)CCN2CCCCC2)c1`, the “lipid storage change, negative = inhibition” value was 10.7% (inactive) and the cell number change is 8.73%.
On to `CCc1ccc(OCCn2ccnc2)cc1`, for which the “lipid storage change, negative = inhibition” value was 12.1% (inactive) and the cell number change was -22.2%.
Take `CN1CCN(NC(=O)Nc2cc(Cl)cc(Cl)c2)CC1`: the Potency is 4.61 µM (active).
On to `Cc1ccccc1C(=O)NCCn1cc(SCC(=O)NCC2CCCO2)c2ccccc21` (stereo not given), for which the “lipid storage change, negative = inhibition” value is -8.86% (inactive) and the cell number change turned out to be 4.31%.
As for `O=C(COc1nsnc1N1CCOCC1)N1CCOCC1`, the “lipid storage change, negative = inhibition” value is -15% (inactive) and the cell number change amounted to -23.3%.
Consider `O=C(NCc1ccc(F)cc1)C1CC(=O)N(CCc2ccccc2)C1` (stereo not given), for which the call was inactive and the cell number change came out at 15.8%.
As to `O=C(COc1ccc([N+](=O)[O-])cc1)Nc1ccc(NC(=O)c2ccccc2)cc1`, the “lipid storage change, negative = inhibition” value is 8.49% (inactive) and the cell number change stood at -8.36%.
Take `Cc1cc(S(=O)(=O)N2CCN(CC(=O)NCCc3cccs3)CC2)ccc1Br`: the Potency was 6.51 µM (active) and the cell number change turned out to be -0.491%.
For the molecule `COc1ccc(Nc2nnc(-c3ccc(O)cc3)c3ccccc23)cc1`, the molecule was classed as inactive.
Regarding `Cn1c(CNC(=O)OC(C)(C)C)nnc1SCc1c(Cl)cccc1Cl`, the “lipid storage change, negative = inhibition” value is 6.49% (inactive) and the cell number change amounted to -2.58%.
`CCc1ccc(CN2CCCC(CCC(=O)N3CCN(c4ccccn4)CC3)C2)o1` (stereo not given): the outcome was inactive and the cell number change was 5.55%.
On to `O=C1C(=O)N(CCN2CCOCC2)C(c2ccccn2)/C1=C(/O)c1ccccc1` (stereo not given), for which the “lipid storage change, negative = inhibition” value is 3.62% (inactive) and the cell number change is 1.37%.
For `O=C(Nc1ccccn1)c1ccc([N+](=O)[O-])o1`, the Potency is 20.6 µM (active) and the cell number change is -6.3%.
Regarding `COc1ccc(N2CCN(C(=O)CSc3nnc4c5cc(C)ccc5n(C)c4n3)CC2)cc1`, the “lipid storage change, negative = inhibition” value was -3.64% (inactive) and the cell number change is 15.5%.
As for `CC(=O)Nc1ccc(S(=O)(=O)Nc2nccc(C3Cc4ccccc4C(=O)O3)n2)cc1` (stereo not given), the Potency is 14.6 µM (active) and the cell number change was -1.08%.
For the molecule `CC(=O)c1ccc(NC(=O)Nc2ccc(S(=O)(=O)N3CCCC3)cc2)cc1`, the Potency is 9.2 µM (active) and the cell number change is -4.34%.
For the molecule `Cc1ccc(C(=O)NC2CCCCC2)cc1`, the “lipid storage change, negative = inhibition” value was 19.6% (inactive) and the cell number change is -6.85%.
As to `COCCCn1c(SCC(=O)NC(C)C)nnc1-c1ccccc1`, the “lipid storage change, negative = inhibition” value was 9.76% (inactive) and the cell number change is 1.73%.
For `O=S(=O)(NCC(c1ccco1)N1CCN(c2ccccc2F)CC1)c1ccccc1` (stereo not given), in that order: 15.1% (inactive) and 26.9%.
In the case of `c1ccc2cc(OCc3nc4ccccc4[nH]3)ccc2c1`, the “lipid storage change, negative = inhibition” value was -7.47% (inactive) and the cell number change turned out to be -24.1%.
`COc1ccc(NC(C)=O)cc1NC(=O)c1ccc(Cl)cc1`: the “lipid storage change, negative = inhibition” value is 0.28% (inactive) and the cell number change was 11.7%.
`Cc1cc(C(=O)N/N=C/c2ccc(Cl)c([N+](=O)[O-])c2)c(C)n1-c1ccc(F)cc1`: the “lipid storage change, negative = inhibition” value was 14.7% (inactive) and the cell number change is -1.33%.
Take `Cc1cc(C)c(S(=O)(=O)N(C)c2ccccc2)c(C)c1`: the “lipid storage change, negative = inhibition” value was 7.23% (inactive) and the cell number change was -0.745%.
As to `CCOc1ccc2nc(CN3CCN(Cc4ccsc4)C(CCO)C3)ccc2c1` (stereo not given), the “lipid storage change, negative = inhibition” value is -13.8% (inactive) and the cell number change turned out to be 3.37%.
The corresponding values for `COc1ccccc1NC(=S)NCc1ccc(S(N)(=O)=O)cc1` are 4.94% (inactive) and 6.14%.
As for `COc1ccc(/C=C(\C#N)C(=O)NCc2ccccc2)cc1`, the “lipid storage change, negative = inhibition” value was 3.79% (inactive) and the cell number change turned out to be -4.49%.
Turning to `CCOC(=O)C1CCN(CC(O)COCc2ccccc2)CC1` (stereo not given), the “lipid storage change, negative = inhibition” value is 10.2% (inactive) and the cell number change turned out to be 4.71%.
The corresponding values for `Cc1ccc(NC(NC(=O)c2cccs2)C(Cl)(Cl)Cl)cc1C` (stereo not given) are -13% (inactive) and 4.44%.
The corresponding values for `Cc1ccccc1NC(=O)Cc1nnc(N)s1` are 0.0585% (inactive) and -0.0956%.
Consider `CCc1ccc(NC(=O)C2CCN(S(=O)(=O)c3c(C)noc3C)CC2)cc1`, for which the molecule was called inactive.
On to `Cc1ccc(NC2=NCCC2)cc1Cl`, for which the “lipid storage change, negative = inhibition” value is -2.15% (inactive).
For the molecule `CC(=O)CC(=O)Nc1cccc2c1CCCC2`, the Potency was 0.58 µM (active) and the cell number change was 2.07%.
With `NC(=O)CCC(=O)N1CCCC(C(=O)c2ccc3c4c(cccc24)CC3)C1` (stereo not given), the “lipid storage change, negative = inhibition” value was 3.16% (inactive) and the cell number change was 12.7%.
With `COCCNC(=O)c1cccc2c1-c1ccccc1C2=O`, the “lipid storage change, negative = inhibition” value was -7.63% (inactive) and the cell number change is -10.2%.
As for `CCN(Cc1ccccc1)S(=O)(=O)c1ccc(C(=O)N(CCCN(C)C)c2nc3cc(OC)ccc3s2)cc1`, the “lipid storage change, negative = inhibition” value was 11.6% (inactive) and the cell number change amounted to 7.95%.
For the molecule `COc1ccc(OCC(=O)NNC(=O)Cn2c(=O)cnc3ccccc32)cc1`, the “lipid storage change, negative = inhibition” value is 18.9% (inactive) and the cell number change was 2.51%.

Source of the values: PubChem BioAssay AID2685 (National Center for Advancing Translational Sciences (NCATS), 2010).
